Where a name gives a salt, the structure may show the parent alone.
Test system: Drosophila S2 cl14 SmoIP sensor cells
Assay: normalized SmoIP GFP fluorescence (untreated unstimulated = 0%, untreated Hh-stimulated = 100%); higher = more Smo activation sensor fluorescence
Conditions: compound concentration: 2 uM, 24 h
[1] = stimulation: Hh conditioned medium (+Hh)
[2] = stimulation: mock conditioned medium (-Hh)
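Further: flow cytometry read-out as median GFP intensity of gated cells, compounds added 30 min before Hh-conditioned or mock medium, mock-treated cells serving as unstimulated baseline.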

SMILES	normalized SmoIP GFP fluorescence [1]	normalized SmoIP GFP fluorescence [2]
CC[C@@H](C)Nc1cc(C(=O)N[C@H]2C[C@H]3CC[C@@H](C2)N3c2ccc(C(=O)C3CC3)cn2)c(C)cc1C(N)=O	150%	18%
Nc1cc(C(F)(F)F)c(-c2cc(N3CCOCC3)nc(N3CCOCC3)n2)cn1	68%	-8.9%
O=C(/C=C\n1cnc(-c2cc(C(F)(F)F)cc(C(F)(F)F)c2)n1)N1CC(F)(F)C1	118%	-0.264%
Cc1ccc(Sc2ccccc2N2CCNCC2)c(C)c1	169%	-11.4%
Clc1ccc2nsnc2c1NC1=NCCN1 [Tizanidine-hydrochloride]	105%	-5.76%
CCS(=O)(=O)c1cccc(-c2cc(C(=O)NC3CCN(C)CC3)c(C)c3[nH]c4ncc(C)cc4c23)c1	103%	-25.2%
CN(C)CCCCC(=O)Nc1ccc(NC(=S)NC(=O)c2ccc(C(C)(C)C)cc2)cc1 [tenovin-6]	112%	3.49%
CN1C(=O)C(Cc2c[nH]c3ccccc23)NC1=S (stereo not drawn) [necrostatin-1]	134%	-16.1%
O=C(N/N=C/c1ccc(O)c(O)c1)c1cc2ccccc2cc1O [dynasore]	129%	1.24%
O=C(O)c1ccc(N2C(=O)/C(=C\c3ccc(-c4ccc([N+](=O)[O-])cc4)o3)C=C2c2ccccc2)cc1 [4e1rcat]	105%	-0.265%
O=C(NCc1ccccc1)c1csc(Nc2ccncn2)n1 [Thiazovivin]	72.7%	-11.6%
Cc1ccc(Nc2nccc(N(C)c3ccc4c(C)n(C)nc4c3)n2)cc1S(N)(=O)=O [Pazopanib-Hydrochloride]	117%	-4.53%
CC(C)n1nc(-c2ccc3oc(N)nc3c2)c2c(N)ncnc21	73.9%	-0.889%
CC(=O)O[C@H]1CC[C@@]2(C)C(=CCC3C2CC[C@]2(C)C(c4cccnc4)=CCC32)C1 (stereo partly drawn) [Abiraterone-Acetate-CB7630]	106%	-12.7%
CNCc1ccc(-c2cc(-c3nc(-c4ccc(S(=O)(=O)C(C)C)cc4)cnc3N)on2)cc1	123%	28.9%
O=C(Nc1ccncc1)c1cc([N+](=O)[O-])ccc1Cl	114%	-2.82%
CCn1c(-c2nonc2N)nc2c(C#CC(C)(C)O)ncc(OC[C@H]3CCCNC3)c21	98.8%	-8.56%
Cn1cc(-c2ccc3ncc(Cc4ccc5ncccc5c4)n3n2)cn1	123%	-6.97%
Cc1cc(C#N)cc(C)c1Oc1nc(Nc2ccc(C#N)cc2)nc(N)c1Br [etravirine-tmc125]	93.3%	-0.264%
COc1cc2ncnc(Nc3ccc(F)c(Cl)c3)c2cc1OCCCN1CCOCC1 [Gefitinib]	116%	-4.53%
Cc1cc(OCCCS(C)(=O)=O)cc(C)c1-c1cccc(COc2ccc3c(c2)OC[C@H]3CC(=O)O)c1	120%	-6.79%
Nc1nc(CC(=O)Nc2ccc(CCNC[C@H](O)c3ccccc3)cc2)cs1 [mirabegron-ym178]	108%	-5.15%
Cc1nn(-c2ccccc2)c(C)c1C=NN1CCN(Cc2ccccc2)CC1 [sant-1]	103%	-2.59%
CN(C)C(=O)c1cc2cnc(Nc3ccc(N4CCNCC4)cn3)nc2n1C1CCCC1	98.3%	-0.265%
CCOc1nc2cccc(C(=O)O)c2n1Cc1ccc(-c2ccccc2-c2noc(=O)[nH]2)cc1 [azilsartan-tak-536]	104%	-4.7%

SMILES	normalized SmoIP GFP fluorescence [1]	normalized SmoIP GFP fluorescence [2]
CNCCC(Oc1ccc(C(F)(F)F)cc1)c1ccccc1 (stereo not drawn) [Fluoxetine-hydrochloride]	111%	1.89%
Nc1nc(N)c(N=O)c(OCC2CCCCC2)n1	139%	12.5%
Cc1ccc2nc(NCCN)c3ncc(C)n3c2c1	137%	-9.4%
Cc1cc(Cn2cnc3c2CC(C(=O)O)N(C(=O)C(c2ccccc2)c2ccccc2)C3)ccc1N(C)C (stereo not drawn)	109%	-4.13%
C[C@H](N[C@@H](CCc1ccccc1)C(=O)O)C(=O)N1CCC[C@H]1C(=O)O [Enalaprilat]	117%	-0.265%
CC(C)n1nc(-c2cc3cc(O)ccc3[nH]2)c2c(N)ncnc21	117%	-12.7%
C=CC(=O)Nc1cccc(Nc2nc(Nc3ccc(N4CCN(C(C)=O)CC4)cc3OC)ncc2C(F)(F)F)c1	61.9%	44%
CN[C@H]1CC[C@@H](c2ccc(Cl)c(Cl)c2)c2ccccc21 [sertraline-hcl]	108%	2.46%
O=C1c2ccccc2C(=O)c2c1ccc(O)c2O [Alizarin]	141%	-7.96%
CCOC(=O)c1ncn2c1CN(C)C(=O)c1cc(F)ccc1-2 [Flumazenil]	110%	1.57%
c1ccc2c(CCNc3ccc(Nc4ccncc4)cc3)c[nH]c2c1	106%	10.7%
Cc1ccc(S(=O)(=O)C=CC#N)cc1	121%	2.86%
COc1ccc(COc2cc3oc(=O)c4cc(C(C)O)ccc4c3cc2OC)cc1 (stereo not drawn) [Palomid-529-P529]	134%	-15.8%
COc1ccc(NS(=O)(=O)c2sc3ccc(Cl)cc3c2C)cc1N1CCNCC1	108%	2.86%
CNCc1ccc(C)c(NC(=O)c2ccc(Nc3nc(-c4ccccc4)c4ccccc4n3)cc2)c1	124%	11.6%
Clc1ccc2c(c1)CCc1cccnc1C2=C1CCNCC1 [desloratadine]	109%	1.21%
Cc1ccc([C@@H]2O[C@H](CO)[C@@H](O)[C@H](O)[C@H]2O)cc1Cc1ccc(-c2ccc(F)cc2)s1 [canagliflozin]	123%	-10.2%
O=C(COc1cccc2c(=O)[nH]ccc12)c1ccccc1	139%	0.334%
CC(C)OC(=O)C1=CN(C(=O)c2ccc(F)c(F)c2)CC(C)(C)c2c1[nH]c1ccccc21	117%	12.5%
CC(COc1ccccc1)N(CCCl)Cc1ccccc1 (stereo not drawn) [Phenoxybenzamine-hydrochloride]	148%	-12.4%
C[C@]1(c2nc3c(C(N)=O)cccc3[nH]2)CCCN1	117%	-2.96%
CCN(CC)CCCC(C)Nc1nc(C)cc(Nc2ccc3nc(C)cc(N)c3c2)n1 (stereo not drawn)	112%	-4.53%
c1ccc(-c2[nH]ncc2-c2ccnc3ccccc23)nc1	101%	0.247%
NC(=O)C(c1ccccc1)(c1ccccc1)[C@@H]1CCN(CCc2ccc3c(c2)CCO3)C1 [darifenacin-hydrobromide]	116%	0.0767%
Cc1ccc(=O)n(-c2ccccc2)c1 [pirfenidone]	107%	-3.16%

SMILES	normalized SmoIP GFP fluorescence [1]	normalized SmoIP GFP fluorescence [2]
COc1ccccc1N1CCN(CCCNc2cc(=O)n(C)c(=O)n2C)CC1 [urapidil-hydrochloride]	110%	-7.96%
O=c1cc(-c2ccccc2)oc2cc(O)c(O)c(O)c12 [Baicalein]	108%	1.24%
COc1cccc(Nc2c(C(N)=O)cnc3c(C)cc(S(=O)(=O)c4cccc(C(=O)N(C)C)c4)cc23)c1	111%	-16.1%
Cc1ccccc1C(=O)Nc1ccc(C(=O)N2CCCC(N(C)C)c3ccccc32)cc1 (stereo not drawn) [mozavaptan]	105%	-2.08%
Oc1cc(O)cc(/C=C/c2ccc(O)c(O)c2)c1 [piceatannol]	114%	-2.08%
CNC(=O)c1ccc(N2C(=S)N(c3ccc(C#N)c(C(F)(F)F)c3)C(=O)C2(C)C)cc1F	113%	4.03%
Cn1c(N2CCCCS2(=O)=O)nc(C(=O)NCc2ccc(F)cc2)c(O)c1=O	99.7%	-2.42%
CC(C)c1cc(-c2ccc(F)c3ccccc23)nc(N)n1	144%	-7.78%
Cc1cc(Nc2ccc(NC(=O)c3ccc(Nc4ccnc5ccccc45)cc3)cc2)nc(N)n1	108%	-3.5%
Cc1cc(CN2CCN(c3c(Br)cnc4nc(-c5ccc(N6CCN(C)CC6)cc5)[nH]c34)CC2)no1	123%	20.5%
O=c1cc(-c2ccc(O)cc2)oc2cc(O)cc(O)c12 [Apigenin]	140%	-2.19%
CCOC(=O)[C@H](CCc1ccccc1)N[C@@H](C)C(=O)N1Cc2cc(OC)c(OC)cc2C[C@H]1C(=O)O [moexipril-hydrochloride]	126%	3.4%
Cc1cc(C)nc(NS(=O)(=O)c2ccc(NC(=S)NC(=O)COc3ccc(Br)cc3Cl)cc2)n1	105%	-4.81%
O=c1sn(-c2cccc3ccccc23)c(=O)n1Cc1ccccc1 [tideglusib]	101%	-0.264%
CN(C)CCOc1ccc(-c2nc(-c3ccncc3)c(-c3ccc4c(c3)CC/C4=N\O)[nH]2)cc1	114%	4.48%
CN1CCN(c2ccc3nc(-c4c(N)c5c(F)cccc5[nH]c4=O)[nH]c3c2)CC1 [dovitinib]	240%	72.9%
Cc1cccc(-c2[nH]c(C(C)(C)C)nc2-c2ccc3c(c2)OCO3)n1	133%	-6.97%
CCN1CCCC1CNC(=O)c1cc(S(=O)(=O)CC)c(N)cc1OC (stereo not drawn) [Amisulpride]	111%	3.51%
O=C(O)c1ccc(C=C2SC(=S)N(c3cccc(C(F)(F)F)c3)C2=O)cc1 [cftrinh-172]	121%	2.24%
CC(C)NCC(O)COc1ccc(COCCOC(C)C)cc1 (stereo not drawn) [Bisoprolol-Fumarate]	103%	8.79%
CO[C@H]1C[C@@H]2CC[C@@H](C)[C@@](O)(O2)C(=O)C(=O)N2CCCC[C@H]2C(=O)O[C@H]([C@H](C)C[C@@H]2CC[C@@H](OCCO)[C@H](OC)C2)CC(=O)[C@H](C)/C=C(\C)[C@@H](O)[C@@H](OC)C(=O)[C@H](C)C[C@H](C)/C=C/C=C/C=C/1C [Everolimus(RAD001)]	32.9%	-10.1%
CN(C)Cc1ccc(S(=O)(=O)n2ccc(/C=C/C(=O)NO)c2)cc1 [resminostat-ras2410]	140%	-5.8%
CC(=O)Nc1cccc2c1c(Sc1ccc(Cl)cc1)c(C)n2CC(=O)O	114%	-3.05%
CCNC(=O)[C@H]1O[C@@H](n2cnc3c(N)nc(NCCc4ccc(CCC(=O)O)cc4)nc32)[C@H](O)[C@@H]1O	148%	-8.77%
